# Measurements as given in ChEMBL document CHEMBL3988442, “University of Dundee, Small-Polar-MMV Screening Library” (2021).
# Target: T1, Aspartate--tRNA(Asp/Asn) ligase (Mycobacterium tuberculosis (strain ATCC 25618 / H37Rv)) (UniProt P9WFW3); further: in the data most compounds retested in dose-response had high values
# T1 sequence (whole entry): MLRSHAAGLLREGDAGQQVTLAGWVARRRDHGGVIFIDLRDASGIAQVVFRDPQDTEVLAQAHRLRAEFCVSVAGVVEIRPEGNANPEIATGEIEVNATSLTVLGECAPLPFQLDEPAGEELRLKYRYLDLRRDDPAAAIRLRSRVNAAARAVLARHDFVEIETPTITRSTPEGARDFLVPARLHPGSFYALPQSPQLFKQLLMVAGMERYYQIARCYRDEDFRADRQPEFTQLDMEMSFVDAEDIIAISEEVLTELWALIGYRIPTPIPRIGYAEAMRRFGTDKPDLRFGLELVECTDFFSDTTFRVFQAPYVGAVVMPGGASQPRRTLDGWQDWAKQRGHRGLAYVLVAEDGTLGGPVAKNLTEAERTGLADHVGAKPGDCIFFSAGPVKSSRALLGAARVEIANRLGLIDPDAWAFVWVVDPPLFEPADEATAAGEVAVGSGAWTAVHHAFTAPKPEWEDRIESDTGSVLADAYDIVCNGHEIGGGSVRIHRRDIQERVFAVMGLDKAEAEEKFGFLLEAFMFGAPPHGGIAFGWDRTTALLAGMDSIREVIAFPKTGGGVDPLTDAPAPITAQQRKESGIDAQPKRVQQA
# Assay: Assay for Asp RNA synthetase-1 from Mycobacterium tuberculosis
# Type: functional
# Set-up: scale not given: direction of the effect not stated beside the values
# Conditions: 30 µM
row,Structure (SMILES),Percent Effect
1,CCOC(=O)c1c(NC(=O)CN2CCN(C(C)=O)CC2)sc2c1CCC2,-3.95%
2,CCc1nc2n(n1)CC(NCC(=O)Nc1ccc(Cl)cn1)CC2 (stereo not drawn),0.314%
3,Cc1ncc2c(n1)CN(Cc1noc(C3CC3)n1)CC2,0.182%
4,COc1c(CNCc2ccc(CN(C)C)cc2)c(C)nn1C,2.29%
5,CN(Cc1cccnc1)C1CC2(CCN(c3ccccn3)CC2)C1,2.16%
6,COc1ccc2c(c1)CN(Cc1nc3c(cnn3C)c(=O)[nH]1)CC2,-4.4%
7,O=C(C1CC=CC1)N1C[C@@H]2[C@@H](C1)OCC(=O)N2Cc1cccnc1,1.21%
8,Cc1nc(C2CCCN2CCCS(=O)(=O)N(C)C)no1 (stereo not drawn),-1.34%
9,CCc1nc(CN2CCN(C(=O)C3CCCCC3)CC2)cs1,-0.656%
10,CCn1cc(CN(C)S(=O)(=O)c2cc(Cl)ccc2Cl)cn1,-5.08%
11,CCCc1noc(CN(C)C(=O)C2COc3ccccc3C2)n1 (stereo not drawn),1.75%
12,Cc1nccn1-c1cc(CNC(=O)CCC2CCCO2)ccn1 (stereo not drawn),2.98%
13,O=C1C(NS(=O)(=O)c2cc(F)cc(F)c2)CCN1Cc1ccccc1 (stereo not drawn),-5.71%
14,c1ccc2oc(CCCN3CCCC3Cn3cncn3)nc2c1 (stereo not drawn),-1.22%
15,COc1ccc(C2=C(C)C(N3CCc4ccccc43)=NS2(=O)=O)cc1,-2.38%
16,COc1cccc2c1ccn2CCC(=O)NCCCC(=O)O,-1.42%
17,Cn1c(Cn2ccnc2)nnc1C1CCN(Cc2cccnc2N)CC1,-2.34%
18,COc1ccc(Br)c(C(=O)NCCNc2ccc(C(F)(F)F)cn2)c1,7.7%
19,COCCCN(CCOC)C(=O)Nc1ccccc1Br,-10.6%
20,CC(O)CC(C)(C)CNC(=O)NCc1cccc(-n2cncn2)c1 (stereo not drawn),-1.59%

row,Structure (SMILES),Percent Effect
1,N#Cc1cccc(C(=O)N2CCc3ncc(Cn4cccn4)n3CC2)c1,3.32%
2,Cc1cc(C(=O)N2C[C@@H]3COC[C@]3(c3nnc(C4CC4)o3)C2)on1,2.94%
3,CCc1cc(N[C@H]2CC[C@H](O)CC2)n2nc(C)c(C)c2n1,1.45%
4,COc1ccccc1C(O)CNC(=O)Nc1ncccc1C (stereo not drawn),-3.63%
5,N#Cc1cc(NC(=O)C2CC=CC2)ccc1N1CCC(O)CC1,-1.55%
6,CCCc1cc(C(=O)N2CCOC(c3nc(-c4cccs4)no3)C2)no1 (stereo not drawn),-0.544%
7,CCN(CC)C(=O)c1cc(C2CCCN2C)ccn1 (stereo not drawn),4.39%
8,CCO[C@@H]1CO[C@@]2(CCCN(C(=O)COc3ccccc3OC)C2)C1,1.03%
9,CNC(=O)c1ccc(C(=O)N2CCCC2c2cnn(C)c2)cn1 (stereo not drawn),-5.79%
10,COc1ccc(CN2C[C@H]3CN(c4ccsc4)C(=O)[C@H]3C2)cc1,4.05%
11,O=C(c1ccco1)N1CCC2(CCC(=O)N2Cc2cccc(F)c2)CC1,1.32%
12,CC(C)C(=O)N1CCN(C(=O)CCc2nnc(-c3ccccc3)o2)CC1,1.17%
13,Cc1cc(C(=O)N2CCc3nnc(N)cc3C2)c(C)n1C1CC1,7.93%
14,CCc1nc(C2CCCN2C(=O)c2ccc3c(c2)nc(C)n3C)no1 (stereo not drawn),-0.367%
15,O=C(c1ccc(F)cc1F)N1C[C@@H](O)[C@H](N2CCOCC2)C1,4.46%
16,Cc1cnn(CC2CCCCN2Cc2nc(N)c3ccccc3n2)c1 (stereo not drawn),-5.71%
17,CC1CCN(C(=O)c2ccn(COc3ccc(F)cc3)n2)CC1,9.51%
18,Cc1nn(C)c(C)c1C1CCCN1C(=O)c1ccc(CN(C)C)cc1 (stereo not drawn),-2.88%
19,CN(C)c1ccc(NC(=O)NCc2ccccn2)cn1,3.94%

# Target: Shiga toxin 2 (Escherichia coli O157:H7) (UniProt P09385+P09386)
# Assay: E. coli 0.157:H7 Shiga Toxin SOP - stx2 screening assay
# Type: functional
# Set-up: scale not given: direction of the effect not stated beside the values
# Conditions: 30 µM
row,Structure (SMILES),Percent Effect
1,CCOC(=O)c1c(NC(=O)CN2CCN(C(C)=O)CC2)sc2c1CCC2,16.4%
2,CCc1nc2n(n1)CC(NCC(=O)Nc1ccc(Cl)cn1)CC2 (stereo not drawn),2.33%
3,Cc1ncc2c(n1)CN(Cc1noc(C3CC3)n1)CC2,-46.9%
4,COc1c(CNCc2ccc(CN(C)C)cc2)c(C)nn1C,-30.1%
5,CN(Cc1cccnc1)C1CC2(CCN(c3ccccn3)CC2)C1,-47.1%
6,COc1ccc2c(c1)CN(Cc1nc3c(cnn3C)c(=O)[nH]1)CC2,-3.66%
7,O=C(C1CC=CC1)N1C[C@@H]2[C@@H](C1)OCC(=O)N2Cc1cccnc1,-12.2%
8,Cc1nc(C2CCCN2CCCS(=O)(=O)N(C)C)no1 (stereo not drawn),-7.71%
9,CCc1nc(CN2CCN(C(=O)C3CCCCC3)CC2)cs1,1.6%
10,CCn1cc(CN(C)S(=O)(=O)c2cc(Cl)ccc2Cl)cn1,-51.4%
11,CCCc1noc(CN(C)C(=O)C2COc3ccccc3C2)n1 (stereo not drawn),-22.5%
12,Cc1nccn1-c1cc(CNC(=O)CCC2CCCO2)ccn1 (stereo not drawn),2.2%
13,O=C1C(NS(=O)(=O)c2cc(F)cc(F)c2)CCN1Cc1ccccc1 (stereo not drawn),3.9%
14,c1ccc2oc(CCCN3CCCC3Cn3cncn3)nc2c1 (stereo not drawn),7.93%
15,COc1ccc(C2=C(C)C(N3CCc4ccccc43)=NS2(=O)=O)cc1,-24.6%
16,COc1cccc2c1ccn2CCC(=O)NCCCC(=O)O,-21%
17,Cn1c(Cn2ccnc2)nnc1C1CCN(Cc2cccnc2N)CC1,-12.5%
18,COc1ccc(Br)c(C(=O)NCCNc2ccc(C(F)(F)F)cn2)c1,23.3%
19,COCCCN(CCOC)C(=O)Nc1ccccc1Br,-6.69%
20,CC(O)CC(C)(C)CNC(=O)NCc1cccc(-n2cncn2)c1 (stereo not drawn),7%

row,Structure (SMILES),Percent Effect
1,N#Cc1cccc(C(=O)N2CCc3ncc(Cn4cccn4)n3CC2)c1,9.25%
2,Cc1cc(C(=O)N2C[C@@H]3COC[C@]3(c3nnc(C4CC4)o3)C2)on1,-27.3%
3,CCc1cc(N[C@H]2CC[C@H](O)CC2)n2nc(C)c(C)c2n1,-12.4%
4,COc1ccccc1C(O)CNC(=O)Nc1ncccc1C (stereo not drawn),8.45%
5,N#Cc1cc(NC(=O)C2CC=CC2)ccc1N1CCC(O)CC1,-9.47%
6,CCCc1cc(C(=O)N2CCOC(c3nc(-c4cccs4)no3)C2)no1 (stereo not drawn),-10.2%
7,CCN(CC)C(=O)c1cc(C2CCCN2C)ccn1 (stereo not drawn),1.51%
8,CCO[C@@H]1CO[C@@]2(CCCN(C(=O)COc3ccccc3OC)C2)C1,-25.3%
9,CNC(=O)c1ccc(C(=O)N2CCCC2c2cnn(C)c2)cn1 (stereo not drawn),-8.21%
10,COc1ccc(CN2C[C@H]3CN(c4ccsc4)C(=O)[C@H]3C2)cc1,-26.4%
11,O=C(c1ccco1)N1CCC2(CCC(=O)N2Cc2cccc(F)c2)CC1,-6.58%
12,CC(C)C(=O)N1CCN(C(=O)CCc2nnc(-c3ccccc3)o2)CC1,-3.74%
13,Cc1cc(C(=O)N2CCc3nnc(N)cc3C2)c(C)n1C1CC1,-1.08%
14,CCc1nc(C2CCCN2C(=O)c2ccc3c(c2)nc(C)n3C)no1 (stereo not drawn),2.43%
15,O=C(c1ccc(F)cc1F)N1C[C@@H](O)[C@H](N2CCOCC2)C1,-20.4%
16,Cc1cnn(CC2CCCCN2Cc2nc(N)c3ccccc3n2)c1 (stereo not drawn),-7.68%
17,CC1CCN(C(=O)c2ccn(COc3ccc(F)cc3)n2)CC1,-44.1%
18,Cc1nn(C)c(C)c1C1CCCN1C(=O)c1ccc(CN(C)C)cc1 (stereo not drawn),-14%
19,CN(C)c1ccc(NC(=O)NCc2ccccn2)cn1,-60.4%
